# About 8,800 targets were measured; listed, in parts, are those with a hit and a random draw of the rest. About 0.5% of all pairs of compound and target were hits. Values without a mark were called inactive.
# What was measured:
# Experiment in all cases: log2 fold change, soluble protein after heating vs DMSO (PISA); higher = thermal stabilisation; K562 lysate, 10 uM; active = over 0.2 and 3.5 SD of the protein, either way, in both replicates (recomputed)
# [1] = compound: CN1CC[C@H](c2c(O)cc(O)c3c(=O)cc(-c4ccccc4Cl)oc23)[C@H](O)C1 [alvocidib]
# How it was run: (§1)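 The values are log-two fold changes in thermal stability compared with solvent controls and come from duplicates. They were obtained by TMTpro 16plex LC-MS/MS, with channel sums equalised, on the supernatant after 21,000xg for 90 min. That supernatant came from crude K562 extract at 1 mg/mL protein treated with 10 μM compound for 30 min, heated for 3 min across 48°C-58°C, pooled and brought to 0.5% NP-40 at 4°C.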
# [2] = compound: CN1CCc2c(c3ccccc3n2Cc2ccc(C(=O)NO)cc2)C1 [Tubastatin A]
# How it was run: as §1
# [3] = compound: CNC(=O)C1=CC=CC=C1NC2=NC(=NC=C2Cl)NC3=C(C=C(C=C3)N4CCOCC4)OC
# How it was run: as §1
# [4] = compound: CNC(=O)c1ccc(Nc2ncc(C(F)(F)F)c(NCc3nccnc3N(C)S(C)(=O)=O)n2)cc1 [defactinib]
# How it was run: as §1
# [5] = compound: CNc1nc(-c2ccc3c(N)n[nH]c3c2)cc(N2C[C@@H](C(=O)NC3CCCCC3)CC[C@H]2C)n1
# How it was run: as §1
# [6] = compound: COC(=O)N[C@@H](C)CNc1nccc(-c2cn(C(C)C)nc2-c2cc(Cl)cc(NS(C)(=O)=O)c2F)n1 [encorafenib]
# How it was run: as §1
# [7] = compound: COC(=O)[C@H](CCSC)NC(=O)C1=C(C=C(C=C1)NC[C@H](CS)N)C2=CC=CC=C2
# How it was run: as §1
# [8] = compound: COc1cc(Nc2ncc3c(n2)-c2ccc(Cl)cc2C(c2c(F)cccc2OC)=NC3)ccc1C(=O)O [alisertib]
# How it was run: as §1
# [9] = compound: COc1cc2nc(-c3cc(F)ccc3O)nc(N[C@@H]3CNC[C@H]3C(C)(C)O)c2cc1OC
# How it was run: as §1
# [10] = compound: COc1cc2ncnc(Nc3ccc(F)c(Cl)c3)c2cc1OCCCN1CCOCC1 [gefitinib]
# How it was run: as §1
# [11] = compound: CS(=O)(=O)CCNCc1ccc(-c2ccc3ncnc(Nc4ccc(OCc5cccc(F)c5)c(Cl)c4)c3c2)o1 [lapatinib]
# How it was run: as §1
# [12] = compound: C[C@H](C1=CC=C(C=C1)C(=O)NC2=C3C=CNC3=NC=C2)N
# How it was run: as §1
# [13] = compound: C[C@H](Nc1ncnc2nc[nH]c12)c1cc2cccc(Cl)c2c(=O)n1-c1ccccc1 [duvelisib]
# How it was run: as §1
# [14] = compound: Cc1cc(Nc2cc(CN3CCOCC3)c3nc(C)c(Cc4ccc(Cl)cc4F)n3n2)n[nH]1 [gandotinib]
# How it was run: as §1
# [15] = compound: Cc1cc(Nc2cc(N3CCN(C)CC3)nc(Sc3ccc(NC(=O)C4CC4)cc3)n2)n[nH]1 [tozasertib]
# How it was run: as §1
# [16] = compound: Cc1cccc(CC(=O)N2CCc3c2ccc(-c2cn(C)c4ncnc(N)c24)c3F)n1
# How it was run: as §1
# [17] = compound: CS(=O)(=O)N1CCN(Cc2cc3nc(-c4cccc5[nH]ncc45)nc(N4CCOCC4)c3s2)CC1 [pictilisib]
# How it was run: as §1
# [18] = compound: C[C@@H](Oc1cc(-c2cnn(C3CCNCC3)c2)cnc1N)c1c(Cl)ccc(F)c1Cl [crizotinib]
# How it was run: as §1
# [19] = compound: Cc1ccc(-n2nc(C(C)(C)C)cc2NC(=O)Nc2ccc(OCCN3CCOCC3)c3ccccc23)cc1 [doramapimod]
# How it was run: as §1
# [20] = compound: Cc1ccc(NC(=O)c2ccc(CN3CC[C@H](N(C)C)C3)c(C(F)(F)F)c2)cc1Nc1nccc(-c2cncnc2)n1 [bafetinib]
# How it was run: as §1
# Chain of UniProt Q68D91 (Q68D91 whole entry, looked up): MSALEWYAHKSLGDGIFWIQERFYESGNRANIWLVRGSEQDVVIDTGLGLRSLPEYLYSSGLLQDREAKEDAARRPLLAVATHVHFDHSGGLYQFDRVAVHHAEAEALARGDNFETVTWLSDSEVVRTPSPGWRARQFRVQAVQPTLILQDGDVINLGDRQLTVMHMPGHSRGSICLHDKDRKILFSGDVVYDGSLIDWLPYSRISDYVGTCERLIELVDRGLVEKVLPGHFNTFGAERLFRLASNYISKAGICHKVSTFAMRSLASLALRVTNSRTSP
# Chain of UniProt Q8N3R9 (Q8N3R9 whole entry, looked up): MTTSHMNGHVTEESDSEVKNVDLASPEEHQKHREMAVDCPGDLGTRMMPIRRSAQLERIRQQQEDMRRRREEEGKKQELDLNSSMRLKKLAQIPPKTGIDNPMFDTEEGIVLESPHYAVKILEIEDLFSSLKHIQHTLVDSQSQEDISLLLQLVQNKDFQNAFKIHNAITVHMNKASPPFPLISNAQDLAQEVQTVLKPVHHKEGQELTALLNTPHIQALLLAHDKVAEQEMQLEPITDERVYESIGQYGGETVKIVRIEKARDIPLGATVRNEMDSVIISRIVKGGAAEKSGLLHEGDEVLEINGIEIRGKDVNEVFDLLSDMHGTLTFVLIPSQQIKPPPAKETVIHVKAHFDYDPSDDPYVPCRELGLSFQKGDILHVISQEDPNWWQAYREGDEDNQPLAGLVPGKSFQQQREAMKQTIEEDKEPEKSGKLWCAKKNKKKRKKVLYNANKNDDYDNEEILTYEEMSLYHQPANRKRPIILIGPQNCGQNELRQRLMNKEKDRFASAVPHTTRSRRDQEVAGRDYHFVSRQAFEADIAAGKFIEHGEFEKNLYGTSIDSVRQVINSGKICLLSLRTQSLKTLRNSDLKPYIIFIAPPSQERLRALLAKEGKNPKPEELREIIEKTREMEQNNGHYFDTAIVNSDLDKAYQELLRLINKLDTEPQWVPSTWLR
# Chain of UniProt Q8TC05 (Q8TC05 whole entry, looked up): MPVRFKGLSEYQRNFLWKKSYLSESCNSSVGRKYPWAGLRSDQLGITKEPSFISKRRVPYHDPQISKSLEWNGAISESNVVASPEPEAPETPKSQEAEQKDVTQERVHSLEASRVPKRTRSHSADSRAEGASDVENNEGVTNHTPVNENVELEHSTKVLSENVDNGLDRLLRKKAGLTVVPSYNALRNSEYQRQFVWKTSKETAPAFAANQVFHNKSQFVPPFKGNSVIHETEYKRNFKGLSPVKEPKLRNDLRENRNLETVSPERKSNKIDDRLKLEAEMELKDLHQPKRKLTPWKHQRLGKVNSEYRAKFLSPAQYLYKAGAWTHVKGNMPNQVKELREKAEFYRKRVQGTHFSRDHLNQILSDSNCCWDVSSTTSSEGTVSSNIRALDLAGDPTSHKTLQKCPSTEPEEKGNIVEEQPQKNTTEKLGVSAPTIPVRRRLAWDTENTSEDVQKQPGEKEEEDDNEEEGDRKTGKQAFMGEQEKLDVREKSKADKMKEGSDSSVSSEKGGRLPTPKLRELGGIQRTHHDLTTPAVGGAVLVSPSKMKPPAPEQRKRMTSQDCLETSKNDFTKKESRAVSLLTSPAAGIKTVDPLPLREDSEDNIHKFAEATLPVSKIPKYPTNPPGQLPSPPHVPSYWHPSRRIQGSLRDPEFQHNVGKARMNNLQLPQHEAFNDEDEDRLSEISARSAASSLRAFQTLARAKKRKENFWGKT
# Chain of UniProt P07948 (P07948 whole entry, looked up): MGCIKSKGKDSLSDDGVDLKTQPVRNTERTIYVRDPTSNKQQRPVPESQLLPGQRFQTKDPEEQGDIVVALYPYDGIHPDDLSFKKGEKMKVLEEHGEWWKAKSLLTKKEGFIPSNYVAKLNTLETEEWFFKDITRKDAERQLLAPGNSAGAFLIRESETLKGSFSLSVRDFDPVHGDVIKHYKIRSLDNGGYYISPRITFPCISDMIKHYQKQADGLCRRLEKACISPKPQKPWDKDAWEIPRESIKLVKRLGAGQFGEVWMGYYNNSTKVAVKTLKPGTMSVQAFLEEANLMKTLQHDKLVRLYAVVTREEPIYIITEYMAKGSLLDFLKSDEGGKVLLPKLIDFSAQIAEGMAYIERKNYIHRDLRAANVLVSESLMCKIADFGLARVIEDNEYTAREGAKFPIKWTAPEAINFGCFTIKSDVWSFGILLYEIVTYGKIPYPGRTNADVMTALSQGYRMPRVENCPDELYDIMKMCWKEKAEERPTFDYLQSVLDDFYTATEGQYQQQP
# Chain of UniProt Q14703 (Q14703 whole entry, looked up): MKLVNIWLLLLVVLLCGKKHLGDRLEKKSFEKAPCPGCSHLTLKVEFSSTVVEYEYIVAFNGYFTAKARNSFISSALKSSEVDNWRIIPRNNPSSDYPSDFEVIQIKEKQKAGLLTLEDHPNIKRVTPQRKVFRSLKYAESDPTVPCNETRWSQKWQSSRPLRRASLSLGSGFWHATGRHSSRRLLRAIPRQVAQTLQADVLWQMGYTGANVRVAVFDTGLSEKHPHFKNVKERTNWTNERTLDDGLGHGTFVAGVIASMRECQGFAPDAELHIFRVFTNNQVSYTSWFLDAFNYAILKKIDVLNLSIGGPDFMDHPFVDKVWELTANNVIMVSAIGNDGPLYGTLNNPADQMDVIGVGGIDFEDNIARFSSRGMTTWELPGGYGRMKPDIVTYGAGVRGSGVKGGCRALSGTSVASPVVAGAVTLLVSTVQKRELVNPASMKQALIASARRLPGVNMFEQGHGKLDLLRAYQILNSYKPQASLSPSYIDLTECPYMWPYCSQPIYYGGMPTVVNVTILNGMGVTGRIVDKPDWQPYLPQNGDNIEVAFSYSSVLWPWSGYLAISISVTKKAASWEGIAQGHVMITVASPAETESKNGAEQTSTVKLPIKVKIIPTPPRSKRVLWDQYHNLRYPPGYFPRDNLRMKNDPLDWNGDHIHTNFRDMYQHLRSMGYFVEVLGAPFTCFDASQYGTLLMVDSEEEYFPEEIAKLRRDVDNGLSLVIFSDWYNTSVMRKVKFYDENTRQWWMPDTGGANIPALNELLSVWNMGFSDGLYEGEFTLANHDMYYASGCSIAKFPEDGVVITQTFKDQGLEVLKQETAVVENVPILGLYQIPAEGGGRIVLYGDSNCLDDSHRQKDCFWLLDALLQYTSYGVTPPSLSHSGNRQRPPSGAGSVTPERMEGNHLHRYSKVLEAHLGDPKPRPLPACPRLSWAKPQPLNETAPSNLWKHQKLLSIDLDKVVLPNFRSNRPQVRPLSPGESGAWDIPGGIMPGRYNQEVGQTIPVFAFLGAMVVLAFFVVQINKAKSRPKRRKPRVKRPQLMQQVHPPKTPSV
# Chain of UniProt Q8N4C8 (Q8N4C8 whole entry, looked up): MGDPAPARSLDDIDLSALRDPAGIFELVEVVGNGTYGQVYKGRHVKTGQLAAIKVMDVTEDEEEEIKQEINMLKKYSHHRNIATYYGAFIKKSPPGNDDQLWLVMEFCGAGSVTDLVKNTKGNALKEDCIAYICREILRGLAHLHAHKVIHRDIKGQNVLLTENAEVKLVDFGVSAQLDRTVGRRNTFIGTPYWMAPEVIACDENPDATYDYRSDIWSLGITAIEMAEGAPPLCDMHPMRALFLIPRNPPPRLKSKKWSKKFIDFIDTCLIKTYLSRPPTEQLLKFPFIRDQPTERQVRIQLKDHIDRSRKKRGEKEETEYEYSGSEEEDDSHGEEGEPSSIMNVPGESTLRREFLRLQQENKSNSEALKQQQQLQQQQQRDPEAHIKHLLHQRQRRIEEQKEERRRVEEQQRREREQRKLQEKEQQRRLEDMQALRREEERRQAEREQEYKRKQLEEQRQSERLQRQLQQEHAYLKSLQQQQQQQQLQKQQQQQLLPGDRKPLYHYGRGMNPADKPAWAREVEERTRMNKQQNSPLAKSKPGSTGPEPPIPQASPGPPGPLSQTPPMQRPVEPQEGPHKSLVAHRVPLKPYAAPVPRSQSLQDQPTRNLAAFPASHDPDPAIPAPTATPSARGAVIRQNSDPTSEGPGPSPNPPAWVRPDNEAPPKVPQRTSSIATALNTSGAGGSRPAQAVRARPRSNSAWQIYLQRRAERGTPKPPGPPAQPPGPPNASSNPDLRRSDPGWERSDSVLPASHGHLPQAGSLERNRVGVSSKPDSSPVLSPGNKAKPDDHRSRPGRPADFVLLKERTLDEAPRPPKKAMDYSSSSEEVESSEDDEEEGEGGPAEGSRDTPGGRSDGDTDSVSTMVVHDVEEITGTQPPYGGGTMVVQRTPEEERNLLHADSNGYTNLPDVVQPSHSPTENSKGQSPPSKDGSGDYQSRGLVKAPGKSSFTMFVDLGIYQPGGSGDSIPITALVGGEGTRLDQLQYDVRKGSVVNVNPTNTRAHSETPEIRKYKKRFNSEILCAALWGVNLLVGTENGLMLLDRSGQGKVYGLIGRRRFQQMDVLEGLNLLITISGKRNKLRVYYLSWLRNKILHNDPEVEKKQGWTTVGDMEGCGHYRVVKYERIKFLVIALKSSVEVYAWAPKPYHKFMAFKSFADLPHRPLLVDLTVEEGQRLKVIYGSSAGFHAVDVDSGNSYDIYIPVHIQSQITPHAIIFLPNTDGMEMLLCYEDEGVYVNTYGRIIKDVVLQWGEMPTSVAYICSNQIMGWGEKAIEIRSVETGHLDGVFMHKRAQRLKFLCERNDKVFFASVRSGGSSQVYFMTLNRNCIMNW
# Chain of UniProt A9UHW6 (A9UHW6 whole entry, looked up): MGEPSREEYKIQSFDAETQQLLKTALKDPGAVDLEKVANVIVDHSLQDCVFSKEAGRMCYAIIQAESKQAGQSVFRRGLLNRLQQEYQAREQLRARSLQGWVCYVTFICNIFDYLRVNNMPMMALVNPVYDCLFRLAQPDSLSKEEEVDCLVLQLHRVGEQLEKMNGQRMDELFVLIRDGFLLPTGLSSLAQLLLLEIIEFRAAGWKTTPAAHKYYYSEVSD
# Chain of UniProt Q9BTT4 (Q9BTT4 whole entry, looked up): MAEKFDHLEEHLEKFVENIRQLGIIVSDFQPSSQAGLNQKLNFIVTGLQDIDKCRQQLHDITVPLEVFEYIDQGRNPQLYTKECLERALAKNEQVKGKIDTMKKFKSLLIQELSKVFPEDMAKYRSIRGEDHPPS
Target,log2 fold change [1],log2 fold change [2],log2 fold change [3],log2 fold change [4],log2 fold change [5],log2 fold change [6],log2 fold change [7],log2 fold change [8],log2 fold change [9],log2 fold change [10],log2 fold change [11],log2 fold change [12],log2 fold change [13],log2 fold change [14],log2 fold change [15],log2 fold change [16],log2 fold change [17],log2 fold change [18],log2 fold change [19],log2 fold change [20]
MDM1 (UniProt Q8TC05),-0.527,0.007,-0.071,-0.126,-0.328,0,-0.12,0.018,-0.031,0.14,-0.004,-1.42 (active),0.05,0.336,0.083,0.554 (active),,,,
MPP5 (UniProt Q8N3R9),0.066,-0.08,-0.051,0.034,0.045,0.073,0.114,-0.217,,-0.139,,-0.003,-0.017,0.01,-0.033,0.099,-0.091,-0.028,0.115,-0.043
MIF4GD isoform 3 (UniProt A9UHW6),0.021,0.014,0.002,-0.01,-0.066,-0.012,0.01,-0.037,0.007,0.049,-0.008,0.023,0.041,0.021,0.005,0.013,-0.054,0.012,0.025,-0.03
MED10 (UniProt Q9BTT4),0.038,0.041,0.042,0.068,0.045,0.11,-0.185,0.082,-0.03,-0.045,0.107,-0.024,0.016,0.04,-0.057,0.055,0.232,0.016,0.014,0.187
LRIF1 (UniProt Q5T3J3),-0.018,0.075,-0.035,0.002,0.126,0.049,0.052,-0.03,0.234,-0.039,-0.094,-0.008,-0.133,0.006,0.039,-0.038,,0.019,0.026,
MBTPS1 (UniProt Q14703),0.096,-0.058,0.013,-0.002,0.029,0.048,-0.036,,,,,0.114,-0.006,-0.164,-0.009,-0.15,0.012,-0.008,0.01,-0.001
LPCAT1 (UniProt Q8NF37),-0.117,0.117,0.067,0.045,0.097,0.037,-0.063,0.07,-0.01,-0.009,0.005,-0.209,-0.107,0.115,0.006,0.078,-0.034,-0.031,-0.048,-0.072
MPDZ (UniProt O75970),0.028,0.117,0.236,0.053,0.099,-0.091,-0.032,-0.167,-0.114,0.228,0.046,0.099,-0.003,0.016,0.118,-0.066,,0.127,0.053,
MRPL35 (UniProt Q9NZE8),0.057,-0.226,0.01,0.014,0.033,,,0.01,-0.072,0.009,0.051,-0.207,-0.054,0,,0.039,0.001,0.01,-0.023,-0.02
LUC7L (UniProt Q9NQ29),-0.259 (active),0.015,-0.117,-0.075,0.002,0.065,-0.039,0.033,0.01,0.037,-0.022,-0.097,0.006,-0.32 (active),0.012,0.023,-0.009,0.097,-0.028,-0.022
MINK1 (UniProt Q8N4C8),-0.049,-0.137,0.055,0.025,0.109,-0.133,0.022,0.051,-0.003,,-0.084,0.271,0.026,-0.102,0.014,0.249,-0.02,-0.149,0.24,-0.158
MAPK6 (UniProt Q16659),0.133,-0.086,0.115,0.049,-0.023,-0.037,-0.092,-0.001,0.072,0.113,-0.038,0.075,-0.008,-0.042,-0.024,-0.045,-0.021,0.025,-0.006,-0.028
MAP4K5 (UniProt Q9Y4K4),0.045,-0.021,0.068,0.125,-0.006,0.009,-0.191,-0.027,0.189,0.086,-0.035,0.013,-0.021,0.055,0.152,0.112,0.044,,-0.04,-0.046
KRI1 (UniProt Q8N9T8),0.017,-0.113,0.016,0.019,-0.012,0.038,0.009,0.042,,-0.106,,0.011,0.036,-0.022,0.014,0.045,-0.072,-0.057,0.023,0.009
MRPL27 (UniProt Q9P0M9),0.082,-0.017,0.016,,-0.028,-0.047,0.008,-0.019,0,0.022,0.02,0.658 (active),0.02,-0.249,0.029,-0.076,0.017,-0.046,0.011,0.012
MBLAC2 (UniProt Q68D91),-0.011,0.033,0.041,0.059,-0.096,0.06,-0.003,0.005,0.013,0.033,-0.012,-0.027,0.038,0.036,0.084,0.006,-0.008,0.025,0.033,-0.049
LYN isoform 2 (UniProt P07948),0.138,-0.153,0.175,,0.014,-0.063,0.301,0.229,,0.054,,0.026,-0.357,0.891 (active),0.126,-0.006,,0.049,-0.076,

# — the supplement of paper PMC10849652
